Screens: PubChem BioAssay, National Center for Advancing Translational Sciences (NCATS)
Most compounds without a hit are left out; they make up all but 3.6% or so of the library.
NPSR antag: qHTS Assay for Antagonists of the Neuropeptide S Receptor: cAMP Signal Transduction. CHO-NPSR cells, cAMP TR-FRET, antagonist mode. Potency, µM (titrated, usually from 38.3 µM), usual class: inhibitors. 1% of 220,000 active. AID 1461, 2008; note: nearly all actives have a fitted effect of over 50% in size
Epigenetic reg: Quantitative High-Throughput Screen for Regulators of Epigenetic Control; Potency, µM (doses to about 53.9 µM), hits mostly activators; murine LDR cells, GFP reporter derepression, 30 h; 0.2% of 280,000 active; note: nearly all actives have a fitted effect of over 60% in size
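GFP-positive cell count by laser-scanning cytometry (objects 20–120 um) after 30 h, 37 C compound exposure of murine LDR cells; reporter is CMV-GFP integrated at a silenced locus, inducible by HDAC or DNMT inhibitors.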
GCN5L2 inh: qHTS Assay for Inhibitors of GCN5L2 | Histone acetyltransferase KAT2A (Homo sapiens), Q92830 | GCN5L2 HAT assay, ThioGlo1 CoA-SH fluorescence | Potency, µM (doses to about 58.9 µM), actives largely listed as inhibitors | 0.21% of 390,000 active
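Compounds, pin-transferred from DMSO stocks, meet 20nM GCN5L2 for 15 min before the reaction begins with H3(1-25) peptide (75uM) and acetyl-CoA (70uM). Thiol-reactive ThioGlo1 reports CoA release over 20 min at room temperature.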
JMJD2E inh: qHTS Assay for Inhibitors of Human Jumonji Domain Containing 2E (JMJD2E) | Potency, µM (doses to about 57.1 µM), most hits filed as inhibitors | Lysine-specific demethylase 4E (Homo sapiens), B2RXH2 | 1.6% of 230,000 active | JMJD2E catalytic domain, FDH-coupled NADH fluorescence (FDH is formaldehyde dehydrogenase); note: nearly all actives have a fitted effect of over 50% in size
Target sequence (B2RXH2 1-337 limits assumed): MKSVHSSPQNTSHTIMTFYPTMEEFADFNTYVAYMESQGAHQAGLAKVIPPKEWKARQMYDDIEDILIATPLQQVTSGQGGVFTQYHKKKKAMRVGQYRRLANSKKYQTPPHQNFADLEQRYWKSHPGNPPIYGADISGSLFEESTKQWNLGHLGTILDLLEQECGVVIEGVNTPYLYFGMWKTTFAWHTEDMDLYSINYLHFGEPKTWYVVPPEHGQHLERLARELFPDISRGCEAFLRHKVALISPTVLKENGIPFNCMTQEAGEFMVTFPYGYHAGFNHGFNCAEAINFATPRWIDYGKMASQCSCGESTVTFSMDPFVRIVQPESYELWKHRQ
IMPase Li inh: qHTS Assay for Identifying the Cell-Membrane Permeable IMPase Inhibitors: Potentiation with Lithium. CHO-M1 cells, IP1 TR-FRET (IP-One), carbachol + lithium. Potency, µM (doses to about 59.4 µM), usual class: inhibitors. 0.35% of 210,000 active;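 note: IP1 builds up when IMPase is blocked and the TR-FRET signal falls; nearly all actives have a fitted effect of over 50% in size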
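Readout is a homogeneous TR-FRET IP1 immunoassay (Ex 320, Em 665 and 620), where raised cytosolic IP1 lowers signal. Cells were CHO-M1 treated 30 min at 37C with test compounds plus a little lithium; AC50 values came from Hill-equation fitting.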
Sfp PPTase inh: qHTS Assay for Inhibitors of Bacillus subtilis Sfp phosphopantetheinyl transferase (PPTase). Biochemical Sfp PPTase activity, qHTS. Potency, µM, usual class: inhibitors. 3.5% of 310,000 active. AID 1490, 2009;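 note: the enzyme is Sfp with the accession as filed and its product quenches rhodamine fluorescence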
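Compounds were incubated with enzyme (final 15 nM) for 15 min at room temperature before substrate addition started the reaction. Fluorescence at 525 nm excitation, 598 nm emission was recorded immediately and after 30 minutes.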
Of the large screens only hits and unclear results are named; the others gave an inactive call. Unless noted, calls come from the whole dose curve; as a rule, active = well fitted curve in the direction sought with a large enough effect; inconclusive = small, poorly fitted or top-dose-only effect, or another doubt; inactive = no such curve, though single readings can be large; an effect the other way counts as inactive or inconclusive.

CCCCN1C(=O)/C(=c2\sc3nc(=O)c(-c4ccccc4)nn3c2=O)c2ccccc21	Sfp PPTase inh 16µM
O=[N+]([O-])c1ccc(NCCO)c(OCCO)c1	none (no result: NPSR antag, Epigenetic reg, GCN5L2 inh, JMJD2E inh, Sfp PPTase inh)
COc1ccc2c(c1)O[C@@H](c1cccc(C(F)(F)F)c1)[C@H](OC(=O)NS(=O)(=O)c1ccc(C)cc1)C2=O	JMJD2E inh inconclusive (no result: NPSR antag, GCN5L2 inh)
N#C/C(=C/c1ccc(-c2cc(C(=O)O)cc(C(=O)O)c2)o1)c1nc2ccccc2s1	JMJD2E inh inconclusive, Sfp PPTase inh 56µM
O=C(NCCNCCO)C1(C(F)(F)F)CC(CCc2ccccc2)CCCO1 (stereo unspecified)	none (no result: NPSR antag, Epigenetic reg, GCN5L2 inh, JMJD2E inh, IMPase Li inh)
CC(C)N=C=NC(C)C	none (no result: NPSR antag, Epigenetic reg, GCN5L2 inh, JMJD2E inh, Sfp PPTase inh)
COc1ccc(C2(C(=O)c3ccccc3)C(=O)c3ccccc3C2=O)cc1	Sfp PPTase inh 45µM (no result: IMPase Li inh)
COc1ccc(/C=C2\SC(N)=NC2=O)cc1	none (no result: NPSR antag, Epigenetic reg, JMJD2E inh, IMPase Li inh)
O=C(O)c1cc(-c2ccc(Cl)s2)nc2ccccc12	NPSR antag 6.3µM, JMJD2E inh inconclusive, IMPase Li inh 11µM
CC1OC(OCC2OC(Oc3cc(O)c4c(c3)OC(c3ccc(O)cc3)CC4=O)C(O)C(O)C2O)C(O)C(O)C1O (stereo unspecified)	none (no result: NPSR antag, Epigenetic reg, JMJD2E inh, IMPase Li inh)
CCN(CC)c1ccc(NC(=O)c2ccc(=O)[nH]c2)cc1S(=O)(=O)Nc1ccccc1OC	GCN5L2 inh inconclusive, JMJD2E inh inconclusive, Sfp PPTase inh 14.1µM
CCOC(=S)SCc1cn2ccccc2n1	Sfp PPTase inh 50.1µM
O=C(c1ccccc1O)N1CCOCC1	none (no result: IMPase Li inh)
CC1=C2C(=COC(C)C2C)C(=O)C(C(=O)O)=C1O (stereo unspecified)	none (no result: NPSR antag)
CCN1CCS/C1=C\C=C\C1=[N+](CC)CCS1	none (no result: JMJD2E inh)
Cc1ccc2c(c1)c1nnc(SCC(=O)Nc3ccc(N(C)C)cc3)nc1n2CC(=O)O	Sfp PPTase inh 79µM (no result: NPSR antag, Epigenetic reg, JMJD2E inh, IMPase Li inh)
CC(=O)Oc1cc2c(c(C)c1OC(C)=O)CC=C1[C@]3(C)CC[C@]4(C)CC[C@@](C)(C(=O)O)CC4[C@]3(C)CC[C@]12C (stereo partly specified)	none (no result: NPSR antag)
CCOC(=O)c1c(N2C(=O)C3C4C=CC(O4)C3C2=O)sc2c1CCCC2 (stereo unspecified)	Sfp PPTase inh 8.9µM (no result: GCN5L2 inh)
COC1CC2CCC(C)[C@](O)(O2)C(=O)C(=O)N2CCCCC2C(=O)OC(C(C)CC2CCC(O)C(OC)C2)CC(=O)C(C)/C=C(/C)C(O)C(OC)C(=O)C(C)CC(C)C=CC=C/C=C\1C (stereo partly specified)	none (no result: NPSR antag, Epigenetic reg, JMJD2E inh, IMPase Li inh)
CCOC(=O)CSc1nc2cc(OCC)ccc2cc1C#N	Epigenetic reg inconclusive, JMJD2E inh inconclusive, IMPase Li inh inconclusive
